The values that follow come from PubChem BioAssay (NCATS).

Results filed as inconclusive are left out. Where a call stands in place of a potency, no number is given. Active and inactive are the calls of the source. The call rests on the fitted dose curve; in most records, active means well fitted inhibition curve with a large enough effect; inconclusive means small, poorly fitted or top-dose-only effect; inactive means no such curve, though single readings can be large or run the other way.
Potency means the concentration at half of the fitted maximal effect.

The target of the test is Retinaldehyde dehydrogenase 3 (Homo sapiens) (UniProt P47895). As to the kind of experiment: qHTS for Inhibitors of the Aldehyde Dehydrogenase Family (ALDH1A3) Confirmatory screens (AID 2061311). Further: nearly all actives have a fitted effect of over 60% in size. The conditions noted are these: ALDH inhibition qHTS; series mostly up to 46 µM. Background: In qHTS, concentration-response curves come from the screen itself.
In the case of `COc1ccc(C)cc1NC(=O)N1CCC(OC2CCN(Cc3ccccc3)CC2)CC1`, the Potency entry was “inactive”.
As to `COc1ccc(-c2nc3ccccc3c(=O)n2Cc2ccccc2)cc1OCc1ccc(NC(C)=O)cc1`, the Potency was 22.5 µM (active).
Then `N#Cc1cccc(C(=O)Nc2ccc3c(N4CCOCC4)ncnc3c2)c1`, with “inactive”; and `CN(C)Cc1nnc(C2CC(NC(=O)c3ccc4scnc4c3)C2)n1C` (stereo not given), with “inactive”; and `O=C(CSc1nc2ncccc2[nH]1)Nc1cc(F)ccc1F`, with “inactive”.
With `COc1cccc(-c2nccc3c(=O)cc(N4CCOCC4)oc23)c1`, the Potency entry is “inactive”.
As to `O=C(NCc1ccc(F)cc1)c1nc(-c2ccc(Cl)nc2)c2cnccn12`, the Potency entry is “inactive”.
With `COc1ccc(OC)c(-c2cc(-c3cccs3)nc3c(C)noc23)c1`, the Potency was 12.6 µM (active).
Then `CC(=O)NC(c1ccco1)c1cc(Cl)c2ccccc2c1O` (stereo not given), with 11.3 µM (active); and `CCOc1ccc(NC(=O)CN2CCN(c3ccc(Cl)cc3)CC2)cc1`, with “inactive”; and `O=c1c2cnn(-c3ccc(Cl)cc3)c2ncn1Cc1cccc(C(F)(F)F)c1`, with “inactive”.
Consider `COc1ccc(Cl)cc1NC(=O)c1cc2nc(-c3ccc(C)cc3)cc(C(F)(F)F)n2n1`, for which the Potency result is “inactive”.
Then `Cc1nonc1OCCn1cc(-c2ccc(CO)o2)nn1`, with “inactive”; and `CNC(=O)c1cccc(-c2ccc(C(C)(C)C#N)cc2)n1`, with 8.91 µM (active).
As to `O=C(C#Cc1ccccc1)NC1CCCc2c1cnn2-c1ccc(F)cc1F` (stereo not given), the Potency entry was “inactive”.
With `COCCn1c(CNC(=O)c2cc([N+](=O)[O-])ccc2Cl)nc2cccnc21`, the Potency entry is “inactive”.
With `COc1ccccc1-c1cnc2n[nH]c(-c3ccccc3C)c2n1`, the Potency entry was “inactive”.
As for `CNCc1ccc(N2CCCC2)cc1`, the Potency entry was “inactive”.
The value for `CN(C(=O)c1cnc2n[nH]c(-c3ccccc3)c2n1)c1ccccc1` was “inactive”.
The value for `O=S(=O)(Nc1nc2ccccc2s1)c1ccc(NCc2ccc(Br)cc2O)cc1` was 14.2 µM (active); that for `O=C(CC1CCOCC1)NCc1ccc(N2CCOCC2)cc1` was “inactive”; that for `CC[C@H]1CN(C(=O)Nc2cccc(OC)c2)CC[C@H]1CC(=O)NCc1ccccc1` was “inactive”.
Take `O=C(Cn1c(=O)n(Cc2cccs2)c(=O)c2cccnc21)Nc1ccccc1F`: the Potency entry is “inactive”.
The value for `CCc1cccc(C)c1NC(=O)CSc1nc2ccncc2[nH]1` was “inactive”; that for `CCc1nn2c(=O)c(S(=O)(=O)Nc3ccc(C)cc3C)c(C)nc2s1` was “inactive”.
Consider `CN(Cc1ccc(-c2ccccc2)cc1)CC1CCCCC1`, for which the Potency is 35.5 µM (active).
With `O=C(O)c1cc(Br)c(O)c2ncccc12`, the Potency entry was “inactive”.
The value for `Cc1cc(=O)[nH]c(CCNc2nc(-c3ccncc3)nc3c2c(C)nn3C)n1` was “inactive”; that for `COc1ccc(NC(=O)N2CCC(CC(=O)NCc3ccccc3)C2)cc1OC` (stereo not given) was “inactive”; that for `Cn1ccc(Nc2ccc3nnc(-c4ccccn4)n3n2)n1` was “inactive”.
On to `Cc1cc(Br)ccc1NC(=O)CCNS(=O)(=O)c1cccc2nonc12`, for which the Potency entry was “inactive”.
For `CCC(=O)NC(C)c1cc(Cl)c2ccccc2c1O` (stereo not given), the Potency is 12.7 µM (active).
On to `CCOc1ccc(S(=O)(=O)NCc2nc3cccnc3n2Cc2ccccc2OC)cc1`, for which the Potency is 15.8 µM (active).
The value for `COc1cccc(CNc2ccc(S(=O)(=O)Nc3ccc(N4CCNCC4)nc3)cc2)c1O` was 15.9 µM (active); that for `O=C(CSc1nc(-c2cccs2)nc2cc(=O)[nH]n12)Nc1cccc(C(F)(F)F)c1` was “inactive”.
The value for `O=C(Nc1ccc([C@@H](O)[C@H]2COCC(=O)N2CCCc2ccccc2)cc1)C1CCC1` was “inactive”; that for `Cc1ccc(NC(=O)CSc2nc3ncccc3[nH]2)cc1F` was “inactive”.
`Cn1ncc2c(C(=O)NCc3ccc(F)cc3)cc(-c3ccc(F)cc3)nc21`: the Potency entry is “inactive”.
Turning to `O=[S+]([O-])(c1ccccc1)c1nnn2c1nc(N1CCC(F)CC1)c1ccccc12`, the Potency result was “inactive”.
As for `COc1cccc(CCC(=O)NCc2nnc3c(-c4nc(C)no4)cccn23)c1`, the Potency result is “inactive”.
